In the GenesisPotency data set:
Screen size: about 290,000 compounds; about 3,000 (1%) were called active. Rule as the data show it: active = inhibition mostly above about 36% (no sharp cut-off); inactive = mostly below about 34%. This excerpt belongs to a sample that is enriched for actives.

Target: T1, Nucleotide-binding oligomerization domain-containing protein 1, Homo sapiens (UniProt Q9Y239)
T1 sequence (whole entry): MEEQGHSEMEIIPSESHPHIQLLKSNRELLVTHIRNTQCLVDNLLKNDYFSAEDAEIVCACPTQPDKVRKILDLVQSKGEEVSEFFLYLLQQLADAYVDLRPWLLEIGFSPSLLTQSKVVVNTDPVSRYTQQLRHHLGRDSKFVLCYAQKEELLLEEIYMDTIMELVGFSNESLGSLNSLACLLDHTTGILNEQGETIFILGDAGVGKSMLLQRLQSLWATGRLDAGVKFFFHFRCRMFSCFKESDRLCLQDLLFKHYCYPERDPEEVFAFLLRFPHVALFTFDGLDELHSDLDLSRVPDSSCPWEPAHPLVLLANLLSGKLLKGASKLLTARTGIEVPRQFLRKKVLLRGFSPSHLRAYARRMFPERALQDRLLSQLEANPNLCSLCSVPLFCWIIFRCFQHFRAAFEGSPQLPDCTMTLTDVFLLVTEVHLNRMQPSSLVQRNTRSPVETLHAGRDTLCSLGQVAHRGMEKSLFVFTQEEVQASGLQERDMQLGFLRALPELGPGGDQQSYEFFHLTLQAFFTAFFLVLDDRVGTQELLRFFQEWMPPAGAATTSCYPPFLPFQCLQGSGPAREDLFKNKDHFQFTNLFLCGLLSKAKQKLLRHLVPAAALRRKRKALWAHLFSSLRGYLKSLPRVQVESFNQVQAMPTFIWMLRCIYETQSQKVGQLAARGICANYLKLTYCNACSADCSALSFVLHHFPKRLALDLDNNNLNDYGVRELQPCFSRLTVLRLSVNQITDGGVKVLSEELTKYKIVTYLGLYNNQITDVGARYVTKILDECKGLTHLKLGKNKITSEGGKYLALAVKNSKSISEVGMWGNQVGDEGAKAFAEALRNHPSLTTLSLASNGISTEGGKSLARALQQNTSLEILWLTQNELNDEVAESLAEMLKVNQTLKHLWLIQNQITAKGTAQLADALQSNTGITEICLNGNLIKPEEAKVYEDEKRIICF
Assay: inhibition of NOD1-driven NF-kB reporter – cell-based, luminescence, uHTS, primary screen (AID 1578)

outcome, active:
N#CC1=C(N)N2C(=C(C#N)C1c1cccc(Br)c1)Nc1ccccc12 (centres undefined)
Cc1ccc(Nc2cc(C)nn2-c2nc(C)cc(=O)[nH]2)cc1
COc1ccc2cc3c(N)nn(C(=O)c4ccccc4[N+](=O)[O-])c3nc2c1
Cc1c(C(=O)Nc2nc3ccccc3[nH]2)oc2ccc(Br)cc12
COc1cc(C)c(Br)cc1S(=O)(=O)NCc1ccncc1
COc1ccc(OC)c(NC(=O)CSc2ncnc3c2cnn3-c2ccccc2Cl)c1
Cc1ccc(Sc2c(C=O)c3ccccc3n2C)cc1
C#Cc1ccc([C@@H]2C=C(C(=O)N3CCN(Cc4ccccc4)CC3)O[C@H](OCCCCO)C2)cc1
O=C(NCc1ccccc1)c1sc(=S)n2c1[nH]c(=O)c1ccccc12
COc1ccc(C(=O)Nc2ccc(-c3ccc(C)o3)cc2)cc1S(=O)(=O)N1CCOCC1
Cc1ccc(OCCN2CCN(c3ncnc4sc(C)c(C)c34)CC2)cc1
O=C(NCc1cccnc1)/C(=C/c1ccc(-c2cccc(Cl)c2)o1)S(=O)(=O)c1ccccc1
COc1ccccc1-c1cc(C(F)(F)F)nc(S(C)(=O)=O)n1
Cc1sc2ncnc(Sc3nnnn3-c3ccccc3)c2c1C
O=C(N/N=C/c1ccccn1)c1cc([N+](=O)[O-])cc([N+](=O)[O-])c1
Oc1c(Cl)cc(Cl)c2cccnc12
COc1cc(/C=C2\SC(=N)N(c3ccc(F)cc3)C2=O)ccc1O
COc1ccc(NC(=O)Cn2nnc(-c3ccccc3NS(=O)(=O)c3ccc(OC)cc3)n2)cc1
O=C(Nc1ccccn1)C1CCN(c2ncnc3c2nc2n3CCCCC2)CC1
COc1ccc(OC)c(Nc2nc(N)nc(CCl)n2)c1
CC(C)(C)OC(=O)NCCc1nnc(S(=O)(=O)Cc2ccc(Cl)cc2Cl)o1
COc1ccc(C(C(=O)NC2CCCCC2)N(C(=O)CCl)c2cccc(Cl)c2)cc1 (centres undefined)
O=C(/C=C/c1ccc([N+](=O)[O-])s1)N1CCCCC1
Cc1ccc(-n2nc3c(=O)n(CC(=O)NC(C)CCc4ccccc4)nc(C)c3c2C)cc1 (centres undefined)
CCCN(CCC)c1ncnc2nc[nH]c12
COc1cc(/C=C/c2ccc3cccc(O)c3n2)cc(OC)c1OC
N=C1S/C(=C\c2ccc(-c3cccc(Cl)c3)o2)C(=O)N1c1nccs1
O=C(NCc1ccco1)c1nc2c(nnn2Cc2ccccc2Cl)c(=O)[nH]1
Cc1ccc(C(=O)NC(C#N)=C(Cl)Cl)cc1
Cc1cc(C)c(C)c(S(=O)(=O)N2CCN(c3ncnc4sc(C)c(C)c34)CC2)c1C
Oc1c(Cl)cc(Cl)cc1/C=C/c1ccc2cccc(O)c2n1
C=CCn1c(Oc2ccc(C(=O)OC)cc2)nc2c1c(=O)n(C)c(=O)n2C
Cc1cc(C(=O)N/N=C/c2cc(Br)cc(Br)c2OC(=O)c2cccc(F)c2)n[nH]1
Cc1ccc(C(=O)NC2CCCc3c2cnn3-c2ccc(F)cc2F)cn1 (centres undefined)
COc1cc(SC)ccc1C(=O)Nc1nc2ccccc2[nH]1
COc1ccc(NC(=O)/C(Cl)=C(/Cl)S(=O)Cc2ccc(Cl)cc2)cn1 (centres undefined)
Cc1cccc(Cc2cnc(N3C(=N)SC(C)C3=O)s2)c1 (centres undefined)
Cc1sc2ncnc(Sc3nnnn3-c3ccc(Cl)cc3)c2c1C
COc1ccc(-c2cc(N)n(S(=O)(=O)c3c(F)c(F)c(F)c(F)c3F)n2)cc1OC
CN(c1ccccc1)S(=O)(=O)c1ccc(C(=O)Nc2nnc(-c3ccc(F)cc3)o2)cc1
C/C(=N\NC(=O)c1ccccc1Cl)c1ccccn1
CC(C)(C)c1ccc(-n2ncc3c2CCCC3NC(=O)C2(C(N)=O)CC2)cc1 (centres undefined)
COc1ccc(C2C(O)C(c3c[nH]c4ccccc34)=NN2C(=O)CCl)cc1 (centres undefined)
COc1ccc2c(c1)c(C(C)=O)c(C)n2-c1ccc(C(C)=O)cc1
CC(C)c1ccc(-n2c(-c3ccccc3)c[n+]3c2CCc2ccccc2-3)cc1.[Br-]
Cc1nnc(N2CCCC(C(=O)Nc3cc(F)ccc3F)C2)c2nn(-c3ccccc3)c(C)c12 (centres undefined)
Cc1ccc(CS(=O)(=O)c2ccc(C(=O)N3CCN(c4ccccn4)CC3)cc2[N+](=O)[O-])cc1
N#CC(c1cccc(Cl)c1)c1ccc2c(C(F)(F)F)cc(C(F)(F)F)nc2n1 (centres undefined)
Cn1c(-c2ccccc2)c(C(=O)CCl)c2ccccc21
COc1ccc(-n2nnnc2S(=O)(=O)CC(=O)N2CCCCC2)cc1
O=[N+]([O-])c1cc([N+](=O)[O-])c2oc(-c3ccccc3)c(Br)c2c1O
Cc1cc(Br)ccc1SCC(=O)OC/C(O)=C(\C#N)c1nc2ccccc2[nH]1
O=[N+]([O-])c1cccc(S(=O)(=O)Nc2nc3ccccc3nc2Nc2cccc(S(=O)(=O)N3CCCCC3)c2)c1
O=C(N/N=C/c1ccccn1)c1cc(-c2ccccc2)nc2ccccc12
Fc1ccc(NC(=S)NNc2ncc(C(F)(F)F)cc2Cl)c(F)c1
Cn1nc([N+](=O)[O-])nc1Sc1cccc2cccnc12
COc1cc(NC(=O)c2ccccc2NS(=O)(=O)c2ccc(Cl)s2)cc(OC)c1
O=c1[nH]c(=O)n(Cc2ccco2)c2c1C(C(F)(F)F)(C(F)(F)F)N=C(c1ccc(F)cc1)N2
O=C(CCl)N(Cc1cc(=O)[nH]c2ccccc12)c1ccccc1
CCCCCc1cc(O)c2c(C)cc(=O)oc2c1
CC1(C)N=C(N)N=C(N)N1c1ccc(OCCCOc2ccccc2)c(Cl)c1.CCS(=O)(=O)O
COc1ccc(Cn2c(O)c(C=Nc3ccccc3C(=O)O)c3ccccc3c2=O)cc1
CCCc1nc2c(=O)n(C)c(=O)nc-2n(C)n1
Cc1ccc(-n2nc3c(=O)n(C(C)C(=O)NCCc4cccs4)nc(C)c3c2C)cc1 (centres undefined)
Cc1ccc(OCC(=O)c2cc(C)n(Cc3ccco3)c2C)c([N+](=O)[O-])n1
CC(=C/c1ccccc1)/C=N/n1c(-c2ccncc2)n[nH]c1=S
Cc1cc(N2CCOCC2)c2c(N)c(Br)cc(C)c2n1
COc1ccc(-c2cnc(N)nc2-c2ccc(OC)cc2O)cc1
Fc1ccccc1/C=N/Nc1nc(-c2ccccn2)nc2ccccc12
CCOC(=O)/C=C/C(=O)Nc1cccc([N+](=O)[O-])c1
CC1=C(C(=O)NC2CCCc3c2cnn3-c2ccc(F)cc2F)OCCO1 (centres undefined)
COc1ccc(S(=O)(=O)Nc2ccccc2C(=O)Nc2nc(-c3ccc(F)cc3)cs2)cc1OC
Cc1ccccc1Nc1nc(N)nc(CCl)n1
O=S1(=O)Nc2c(ccc3cccnc23)-c2ccccc21
Cc1ccc(NC(=O)c2ccccc2NS(=O)(=O)c2ccc(Cl)s2)cc1S(=O)(=O)N1CCOCC1
CCCN(CCC)S(=O)(=O)c1ccc(C(=O)Nc2nnc(-c3cc(OC)cc(OC)c3)o2)cc1
CCOC(=O)c1sc(N2C(=O)C(O)=C(C(=O)c3ccco3)C2c2ccco2)nc1C (centres undefined)
CCC(C)N(CC(=O)Nc1cccc(C)c1C)C(=O)CCl (centres undefined)
CS(=O)(=O)c1ccc(C(=O)OCc2nnc(-c3ccccc3)o2)cc1[N+](=O)[O-]
COc1ccc2c(c1OC)C(=O)OC2Nc1nc(-c2ccccc2)cs1 (centres undefined)
CCCC(Oc1ccc(Br)cc1)c1nc2c3cc(OC)c(OC)cc3nc(=S)n2[nH]1 (centres undefined)
CN(Cc1nccs1)C(=O)c1cc(COc2cccc3cnccc23)on1
O=C(Nc1ccccc1C(=O)O)c1cc(S(=O)(=O)N2CCCCC2)c(Cl)cc1Cl
CCN(CC)S(=O)(=O)c1ccc(Oc2ccc(S(=O)(=O)N(CC)CC)cc2)cc1
C/C(=N\Nc1ncnc2sc(C)c(C)c12)c1ccccn1
CCCCN(CC)S(=O)(=O)c1ccc(C(=O)Nc2nnc(-c3ccccc3Cl)o2)cc1
Cc1ccc(S(=O)(=O)Nc2nc3ccccc3nc2Nc2cccc(S(=O)(=O)N3CCCC3)c2)cc1
COc1cc(OC)c(N(C)S(=O)(=O)c2cccc(C(=O)OCC(=O)c3c[nH]c4ccccc34)c2)cc1Cl
Cc1nc(SCC(=O)Nc2nc3ccccc3s2)c(C#N)c(C)c1C
COc1cccc(CNc2ncnc3cc(Cl)ccc23)c1
Cc1ncoc1C(=O)NC1CCCc2c1cnn2-c1ccc(C(C)(C)C)cc1 (centres undefined)
COc1ccc2cc3c(N)nn(C(=O)c4ccc(F)cc4)c3nc2c1
COc1ccc(NC(=O)/C(Cl)=C(/Cl)S(=O)(=O)Cc2ccc(C)cc2)cn1
O=S1(=O)C=C(Sc2nc3cc(Cl)ccc3o2)c2ccccc21
CCCCCCCC[n+]1cccc2c3ccccc3ccc21.[I-]
CCCCNC(=O)c1sc(=S)n2c1[nH]c(=O)c1ccccc12
COc1ccc(C(=O)Nc2nc3ccccc3s2)c(OC)c1
NC(=O)c1sc2nc3c(c(-c4ccco4)c2c1N)CCCC3
CCOC(=O)c1ccc(NC(=O)Cn2ncc(Cl)c(Cl)c2=O)cc1
CC(C)n1c(CN(C)Cc2ccccc2)nc2c1c(=O)n(C)c(=O)n2C
O=C(NC(Nc1nc2ccc([N+](=O)[O-])cc2s1)(C(F)(F)F)C(F)(F)F)c1ccccc1Cl
O=C(N/N=C/c1ccccn1)c1cc(-c2ccc(Br)cc2)nc2ccccc12
CCCc1nnc(NC(=O)c2nc(S(=O)(=O)Cc3ccc(C)cc3)ncc2Cl)s1
C=CS(=O)(=O)c1ccc(Oc2ccc(S(=O)(=O)C=C)cc2)cc1
O=C(Nc1cc(S(=O)(=O)Nc2ccccc2Cl)ccc1O)c1cc2c(s1)CCCC2
COc1ccc2sc3c(=O)[nH]c4ccccc4c3c2c1
CCCc1nnc(NC(=O)c2nc(S(=O)(=O)Cc3cccc(C)c3)ncc2Cl)s1
CCOC(=O)C1=C(C)N=c2s/c(=C/c3cccc([N+](=O)[O-])c3O)c(=O)n2C1c1ccccc1 (centres undefined)
S=c1[nH]nc(-c2cc(-c3ccccc3)n[nH]2)n1/N=C/C(Br)=C/c1ccccc1
